For assay [1], the target named is Lysosomal acid glucosylceramidase (Homo sapiens) (UniProt P04062). Put plainly: Glucocerebrosidase-p2 (AID 348; in the data active means potency below about 10 µM; further: potency means the concentration at half of the fitted maximal effect). The conditions noted are these: purified GBA, blue fluorogenic substrate, 40 min. In outline:
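Normal human glucocerebrosidase (0.2 nM) with blue fluorogenic substrate (80 uM final) in citrate/phosphate pH 5.9 with 10mM sodium taurocholate, 0.01% tween-20; 40 min RT, NaOH/glycine stop; fluorescence Ex 365/Em 440; AC50 from a titration from 0.6 nM upwards.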

Assay [2] in a line: AP1 Signaling Pathway (AID 357). Further: on the % scale 0 is the no-effect control and ±100 the full control effect. The conditions noted are these: ME-180 AP-1-bla reporter, EGF-induced, beta-lactamase ratio, 5 h; at 7.69 µM (top of the series) unless noted. The method, boiled down:
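AP-1-bla ME-180 cells with beta-lactamase reporter under AP-1 response element, stimulated with EC50 EGF; compounds titrated, 5 hours at 37 degrees Celsius. CCF4 read at 460/530 nm ratio; positive and negative modulators judged by AC50.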

Assay [3] can be described thus: NFAT Signaling Pathway (AID 444).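 Further: carbachol stimulus at about its EC50 of 1 µM final; on the % scale 0 is the no-effect control and ±100 the full control effect.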 As to conditions: Jurkat NFAT-bla M1, carbachol, beta-lactamase ratio, 5 h; at 7.69 µM (top of the series) unless noted. The method, boiled down:
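Read-out: CCF4 FRET ratio (460 nm/530 nm) after 1 h RT dye loading, used for %activity and AC50 from titration series. Cells: Jurkat NFAT-β-lactamase/M1 line, treated with compound plus 1 uM carbachol for 5 h, 37 °C.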

The nature of assay [4]: Stat Signaling Pathway (AID 446).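 Further: ME-180 cervical cancer cells given 40 pM IL-6 alongside compound; SIE-controlled beta-lactamase reporter measured as 460/530 nm FRET emission ratio; on the % scale 0 is the no-effect control and ±100 the full control effect.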 As to conditions: ME-180 (cervical carcinoma) SIE beta-lactamase reporter, IL-6 stimulated, 5 h; at 7.69 µM (top of the series) unless noted. The method, boiled down:
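Overnight-plated ME-180 cells bearing a STAT Inducible Element beta-lactamase reporter; 5 h co-exposure to compound and 40 pM IL-6; values normalized to 300 pM IL-6 and 125 nM JAK inhibitor controls.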

The target of assay [5] is Glucocorticoid receptor (Homo sapiens) (UniProt P04150). Briefly: GR-GFP Redistribution (AID 450;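 active means compounds whose dose series gives a full or clear partial fitted curve of increased nuclear translocation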; further: potency means the concentration at half of the fitted maximal effect). As to conditions: U2OS GR-GFP nuclear translocation, laser cytometry, 2 h.
For assay [6] the target is unchanged. Put plainly: GR-EFC Redistribution (AID 451; calls by dose curve; further: potency means the concentration at half of the fitted maximal effect). The conditions noted are these: CHO-K1 GR-EFC translocation, beta-gal luminescence, 2 h. The method, boiled down:
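Translocation of GR-ED fusion to nuclear EA restores b-gal, read by luminescence after 1 h room-temperature detection. Engineered CHO-K1 biosensor cells, 1,000/well, exposed 2 h at 37 C to titrations up to 46 uM final.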

In assay [7] the target is Mitogen-activated protein kinase 10 (Mus musculus) (UniProt Q61831). Briefly: JNK3 AlphaScreen Assay (AID 530).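 Further: kinase came from lysate of stimulated human HepG2 cells; signal reports phosphorylation of biotinylated GST-cJun 1-79 at Ser73 with 10 µM ATP; on the % scale 0 is the no-effect control and ±100 the full control effect.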 As to conditions: JNK3 lysate, c-Jun phosphorylation; series mostly up to 11.4 µM. In outline:
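qHTS titrations with 15 min compound pre-incubation before adding ATP (10 uM final). Read-out: AlphaScreen of Ser73-phosphorylated biotin-GST-cJun using HepG2 lysate JNK3 activated by IL-1β and TNFα.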

Assay [8] has as its target 3',5'-cyclic-AMP phosphodiesterase 4B (Homo sapiens) (UniProt Q07343). Briefly: qHTS Assay for Inhibitors of PDE-IV (AID 607; active means well fitted activation curve with a large enough effect in the main read-out, with a control signal flat, not every such curve was filed as active; further: % of control where 0% means no effect). As to conditions: HEK293 ACTOne CNG channel cells, membrane potential fluorescence; series mostly up to 22.9 µM. The method, boiled down: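 Live HEK293 cells with a modified cyclic nucleotide-gated (CNG) channel report intracellular cAMP via membrane-potential dye fluorescence (ex 535/em 590 nm). Endogenous PDE-IV was targeted. Compounds were tested at up to 22.9 uM final; RO 20-1724 100 uM served as control.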

Where “and” joins values, the source holds several entries; their conditions need not be identical. Equal entries are not always repeated. A number with no mark means an inactive call. Records with an inconclusive call do not appear. Calls of active or inactive are those of the source. Unless noted, the call rests on the fitted dose curve; in most records, active means well fitted curve in either direction with a large enough effect (not every such curve was filed as active); inconclusive means small, poorly fitted or top-dose-only effect, or another doubt; inactive means flat fitted curve, though single readings scatter.

Among the data in PubChem BioAssay (NCATS) are Potency, activity change, negative = inhibition and activity, negative = inhibition values, retold here.

Sequence of Glucocorticoid receptor (Homo sapiens) (P04150 whole entry, looked up): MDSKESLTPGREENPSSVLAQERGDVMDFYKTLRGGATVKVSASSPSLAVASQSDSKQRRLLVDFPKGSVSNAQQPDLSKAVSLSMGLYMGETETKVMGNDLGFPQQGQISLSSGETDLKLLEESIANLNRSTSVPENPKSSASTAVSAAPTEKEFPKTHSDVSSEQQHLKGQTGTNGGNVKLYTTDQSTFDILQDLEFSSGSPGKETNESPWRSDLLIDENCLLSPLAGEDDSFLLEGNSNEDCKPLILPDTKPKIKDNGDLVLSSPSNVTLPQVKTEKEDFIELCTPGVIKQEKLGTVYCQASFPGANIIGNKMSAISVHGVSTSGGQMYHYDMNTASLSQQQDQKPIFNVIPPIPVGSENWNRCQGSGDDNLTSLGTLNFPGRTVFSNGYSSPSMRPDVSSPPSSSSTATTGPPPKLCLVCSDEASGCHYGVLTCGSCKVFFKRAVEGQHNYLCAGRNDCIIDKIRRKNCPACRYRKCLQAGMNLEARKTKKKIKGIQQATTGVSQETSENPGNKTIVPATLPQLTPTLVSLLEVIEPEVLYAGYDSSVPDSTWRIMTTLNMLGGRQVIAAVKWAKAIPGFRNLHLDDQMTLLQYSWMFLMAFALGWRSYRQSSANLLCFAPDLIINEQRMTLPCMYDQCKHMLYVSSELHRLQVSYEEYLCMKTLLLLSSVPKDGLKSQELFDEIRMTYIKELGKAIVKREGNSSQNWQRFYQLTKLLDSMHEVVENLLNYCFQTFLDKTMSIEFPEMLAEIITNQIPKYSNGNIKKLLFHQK
Sequence of Lysosomal acid glucosylceramidase (Homo sapiens) (P04062 whole entry, looked up): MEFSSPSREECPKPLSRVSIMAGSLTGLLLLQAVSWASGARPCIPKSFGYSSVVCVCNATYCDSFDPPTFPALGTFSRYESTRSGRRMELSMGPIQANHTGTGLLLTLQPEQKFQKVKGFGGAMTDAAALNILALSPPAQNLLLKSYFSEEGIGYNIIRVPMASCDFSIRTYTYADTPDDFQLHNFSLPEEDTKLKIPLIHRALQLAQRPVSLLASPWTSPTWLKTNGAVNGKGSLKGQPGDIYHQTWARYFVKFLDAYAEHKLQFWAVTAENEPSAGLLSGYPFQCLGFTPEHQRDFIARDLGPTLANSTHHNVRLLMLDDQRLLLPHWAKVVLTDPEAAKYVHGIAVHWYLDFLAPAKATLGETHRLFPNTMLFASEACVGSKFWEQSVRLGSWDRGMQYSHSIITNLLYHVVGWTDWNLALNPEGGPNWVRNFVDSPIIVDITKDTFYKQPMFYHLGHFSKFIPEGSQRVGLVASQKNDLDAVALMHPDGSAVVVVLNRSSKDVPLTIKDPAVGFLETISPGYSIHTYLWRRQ
Sequence of 3',5'-cyclic-AMP phosphodiesterase 4B (Homo sapiens) (Q07343 whole entry, looked up): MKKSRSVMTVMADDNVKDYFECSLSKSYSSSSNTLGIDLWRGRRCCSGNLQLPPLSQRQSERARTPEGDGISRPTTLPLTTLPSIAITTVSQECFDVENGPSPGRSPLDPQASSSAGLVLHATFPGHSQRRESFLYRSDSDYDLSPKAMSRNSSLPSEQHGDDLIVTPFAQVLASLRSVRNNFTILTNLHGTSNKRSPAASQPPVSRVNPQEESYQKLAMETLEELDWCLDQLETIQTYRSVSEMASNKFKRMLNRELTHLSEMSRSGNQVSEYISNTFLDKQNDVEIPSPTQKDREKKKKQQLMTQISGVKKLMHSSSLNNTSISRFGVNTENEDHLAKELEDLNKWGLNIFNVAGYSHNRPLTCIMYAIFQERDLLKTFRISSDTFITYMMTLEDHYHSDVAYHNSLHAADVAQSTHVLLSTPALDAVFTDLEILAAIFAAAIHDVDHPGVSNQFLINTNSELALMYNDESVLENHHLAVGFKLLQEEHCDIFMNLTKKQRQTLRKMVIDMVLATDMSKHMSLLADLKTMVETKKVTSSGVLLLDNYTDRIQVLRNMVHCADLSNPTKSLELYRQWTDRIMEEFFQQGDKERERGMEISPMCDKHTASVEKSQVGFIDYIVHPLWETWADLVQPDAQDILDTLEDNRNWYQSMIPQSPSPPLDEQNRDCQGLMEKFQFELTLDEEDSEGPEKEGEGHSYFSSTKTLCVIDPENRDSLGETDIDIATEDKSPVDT

For `CO[C@@H]1/C=C\O[C@]2(C)Oc3c(C)c(O)c4c(O)c(c(CN(C)C)c(O)c4c3C2=O)NC(=O)/C(C)=C\C=C[C@@H](C)[C@@H](O)[C@H](C)[C@@H](O)[C@H](C)[C@H](OC(C)=O)[C@@H]1C`, the Potency in assay [1] was more than 11.4 µM; in assay [5] it was more than 46 µM; in assay [6] it was more than 9.22 µM. In addition, the activity change, negative = inhibition in assay [2] is -3.25%; in assay [3], 17.6%. Also, the activity, negative = inhibition in assay [4] was -2.18%. The Potency entry in assay [7] and in assay [8] was “inactive” each time.
Consider `CC(C)CCNc1ncnc2[nH]ncc12`, for which the Potency was more than 11.4 µM in assay [1], more than 46 µM in assay [5] and more than 9.22 µM in assay [6]. Besides, the activity change, negative = inhibition was 6.28% in assay [2] and -25.7% in assay [3]. Besides, in assay [4], the activity, negative = inhibition was -5.65%. The Potency entry in assay [7] and in assay [8] was “inactive” in each case.
As to `Clc1cccc(Cl)c1C(Nc1nncs1)Nc1nncs1`, the Potency in assay [1] was more than 11.4 µM; in assay [5] it was more than 46 µM; in assay [6], more than 9.22 µM. Also, the activity change, negative = inhibition in assay [2] was -1.25%; in assay [3] it was 2.41%. Moreover, in assay [4], the activity, negative = inhibition was -3.83%. The Potency entry in assay [7] and in assay [8] was “inactive” each time.
On to `Cc1cc(O)c(C(C)C)cc1CN1CCCCC1`, for which the Potency is more than 11.4 µM in assay [1], more than 46 µM in assay [5] and more than 9.22 µM in assay [6]. Moreover, the activity change, negative = inhibition in assay [2] is 10.4%; in assay [3], -29.6%. Further, in assay [4], the activity, negative = inhibition is 5.31%. Besides, the Potency entry in assay [7] and in assay [8] was “inactive” in each case.
Take `CC(=O)Nc1ccccc1C=C1c2ccccc2-c2ccccc21`: the Potency is more than 11.4 µM in assay [1], more than 46 µM in assay [5] and more than 9.22 µM in assay [6]. Moreover, the results for the activity change, negative = inhibition in assay [2] and in assay [3] were -4.76% and 18%, respectively. Moreover, the activity, negative = inhibition in assay [4] is -16.5%. For the same compound, the Potency entry in assay [7] and in assay [8] was “inactive” each time.
As for `Cn1c(=O)c2[nH]c(SCCN3CCOCC3)nc2n(C)c1=S`, the Potency in assay [1] was more than 11.4 µM; in assay [5], more than 46 µM; in assay [6], more than 9.22 µM. The activity change, negative = inhibition in assay [2] is 0.183%; in assay [3], 15.6%. In assay [4], the activity, negative = inhibition was 1.45%. For the same compound, the Potency entry in assay [7] and in assay [8] was “inactive” in each case.
For the compound `CC(C)=N[C@H](C(=O)O)C(C)(C)S`, the Potency in assay [1] was more than 11.4 µM; in assay [5], more than 46 µM; in assay [6], more than 9.22 µM. For the same compound, the activity change, negative = inhibition was 10% in assay [2] and 3.46% in assay [3]. The activity, negative = inhibition in assay [4] was 6.64%. For the same compound, the Potency entry in assay [7] and in assay [8] was “inactive” in each case.
On to `CN(C)Cc1cc(C(=O)O)cc(CN(C)C)c1O`, for which the values for the Potency in assay [1], in assay [5] and in assay [6] were more than 11.4 µM, more than 46 µM and more than 9.22 µM, respectively. In addition, the activity change, negative = inhibition is 4.91% in assay [2] and 3.37% in assay [3]. The activity, negative = inhibition in assay [4] was -1.77%. Moreover, the Potency entry in assay [7] and in assay [8] was “inactive” in each case.
For the compound `Cc1ccc(S(=O)(=O)OCC(=O)O)cc1`, the figures for the Potency in assay [1], in assay [5] and in assay [6] were more than 11.4 µM, more than 46 µM and more than 9.22 µM, respectively. The activity change, negative = inhibition is 2.36% in assay [2] and 4.54% in assay [3]. Also, the activity, negative = inhibition in assay [4] is 5.39%. The Potency result in assay [7] and in assay [8] was “inactive” throughout.
Turning to `CC(C)c1cc(CN(C)C)c(O)c(C(C)(C)C)c1`, the results for the Potency in assay [1], in assay [5] and in assay [6] were more than 11.4 µM, more than 46 µM and more than 9.22 µM, respectively. For the same compound, the activity change, negative = inhibition in assay [2] was 1.46%; in assay [3] it was -5.67%. In addition, the activity, negative = inhibition in assay [4] was -8.11%. Besides, the Potency entry in assay [7] and in assay [8] was “inactive” in each case.
Regarding `Cc1ccc(CCCC(=O)O)cc1C`, the Potency was more than 11.4 µM in assay [1], more than 46 µM in assay [5] and more than 9.22 µM in assay [6]. Besides, the activity change, negative = inhibition in assay [2] is 2.32%; in assay [3], 9.24%. For the same compound, the activity, negative = inhibition in assay [4] is 3.42%. Also, the Potency entry in assay [7] and in assay [8] was “inactive” throughout.
For `NC(=O)C[C@@H](N)c1nn[nH]n1`, the Potency in assay [1] was more than 11.4 µM; in assay [5], more than 46 µM; in assay [6], more than 9.22 µM. Besides, the activity change, negative = inhibition in assay [2] is 9.01%; in assay [3], 14.8%. Further, the activity, negative = inhibition in assay [4] is 9.79%. Also, the Potency entry in assay [7] and in assay [8] was “inactive” in each case.
`O=C(O)c1ccc(NCc2nc3cc4ccccc4cc3[nH]2)cc1`: the Potency is more than 11.4 µM in assay [1], more than 46 µM in assay [5] and more than 9.22 µM in assay [6]. The activity change, negative = inhibition is -5.67% in assay [2] and 14.2% in assay [3]. Moreover, in assay [4], the activity, negative = inhibition was -2.42%. Besides, the Potency entry in assay [7] and in assay [8] was “inactive” each time.
As to `Nc1c(S(=O)(=O)O)cc(S(=O)(=O)O)c2ccc(N=Nc3ccccc3)c(O)c12`, the results for the Potency in assay [1], in assay [5] and in assay [6] were more than 11.4 µM, 2.59 µM (active) and more than 9.22 µM, respectively. Also, the activity change, negative = inhibition in assay [2] was 1.28%; in assay [3] it was -3.14%. In addition, the activity, negative = inhibition in assay [4] was -2.56%. The Potency result in assay [7] and in assay [8] was “inactive” each time.
Regarding `N=C(N)SCCc1ccccn1`, the Potency in assay [1] was more than 11.4 µM; in assay [5], more than 46 µM; in assay [6] it was more than 9.22 µM. For the same compound, the activity change, negative = inhibition is -8.38% and 0.949% in assay [2]; 3.85% and 12.3% in assay [3]. Moreover, the activity, negative = inhibition in assay [4] is -5.15% and -3.19%. Also, the Potency result in assay [7] and in assay [8] was “inactive” throughout.
